In PubChem BioAssay AID1159580 (chemical genetic matrix, 2015):
Screen size: about 5,500 compounds; about 2,000 (36%) were called active. Inconclusive results (about 18%) are left out. No stated cut-off is given here; in the data, active means normalized growth mostly below about 0.91 (no sharp cut-off); inconclusive means no clear call, values can overlap the other calls; inactive means mostly above about 0.92. Some of the results follow.

Experiment: chemical genetic growth profiling, strain panel (AID 1159580);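 further: tested at 20 µM; growth read once vehicle control cultures reached saturation at 30 °C; 1 = growth at the plate median or of vehicle wells; lower values mean less growth of the strain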
Settings: growth OD

Measured: normalized growth

NC(=O)NO
inactive: S. cerevisiae deletion strains, locus YJR066W, strain TOR1, hits give low values 0.931 | S. cerevisiae deletion strains, locus YKL009W, strain mrt4, hits give low values 0.998 | S. cerevisiae deletion strains, locus YKL068W, hits give low values 0.997 | S. cerevisiae deletion strains, locus YKL085W, strain MDH1 (second series), hits give low values 0.989 | S. cerevisiae deletion strains, locus YKL085W, strain MDH1, hits give low values 0.989 | S. cerevisiae deletion strains, locus YKL160W, strain elf1, hits give low values 1.03 | S. cerevisiae deletion strains, locus YKL190W, strain CNB1, hits give low values 1.01 | S. cerevisiae deletion strains, locus YKR001C, strain vps1, hits give low values 0.992 | S. cerevisiae deletion strains, locus YKR026C, strain gcn3, hits give low values 1.02 | S. cerevisiae deletion strains, locus YKR091W, strain srl3, hits give low values 1.01 | S. cerevisiae deletion strains, locus YLL001W, strain dnm1, hits give low values 1.01 | S. cerevisiae deletion strains, locus YLL026W, hits give low values 1.02 | S. cerevisiae deletion strains, locus YLL041C, strain sdh2, hits give low values 1.02 | S. cerevisiae deletion strains, locus YLR027C, strain aat2, hits give low values 1.03 | S. cerevisiae deletion strains, locus YLR039C, strain RIC1, hits give low values 1 | S. cerevisiae deletion strains, locus YLR058C, strain SHM2, hits give low values 1.01 | S. cerevisiae deletion strains, locus YLR102C, strain apc9, hits give low values 1 | S. cerevisiae deletion strains, locus YLR113W, strain HOG1, hits give low values 0.951 | S. cerevisiae deletion strains, locus YLR221C, strain rsa3, hits give low values 1.01 | S. cerevisiae deletion strains, locus YLR258W, strain gsy2, hits give low values 1.02 | S. cerevisiae deletion strains, locus YLR262C, strain YPT6 (second series), hits give low values 1 | S. cerevisiae deletion strains, locus YLR262C, strain YPT6, hits give low values 0.993 | S. cerevisiae deletion strains, locus YLR268W, strain sec22, hits give low values 0.998 | S. cerevisiae deletion strains, locus YLR320W, strain mms22, hits give low values 1.02 | S. cerevisiae deletion strains, locus YLR330W, strain CHS5, hits give low values 1.01 | S. cerevisiae deletion strains, locus YLR342W, strain FKS1 (second series), hits give low values 1 | S. cerevisiae deletion strains, locus YLR342W, strain FKS1, hits give low values 1.02 | S. cerevisiae deletion strains, locus YLR357W, strain rsc2, hits give low values 0.994 | S. cerevisiae deletion strains, locus YLR370C, strain arc18, hits give low values 1.03 | S. cerevisiae deletion strains, locus YLR371W, strain rom2, hits give low values 0.997 | S. cerevisiae deletion strains, locus YLR384C, strain iki3, hits give low values 1.02 | S. cerevisiae deletion strains, locus YLR418C, strain cdc73, hits give low values 0.97 | S. cerevisiae deletion strains, locus YML016C, strain PPZ1, hits give low values 1 | S. cerevisiae deletion strains, locus YML032C, strain rad52, hits give low values 0.984 | S. cerevisiae deletion strains, locus YML120C, strain ndi1, hits give low values 0.997 | S. cerevisiae deletion strains, locus YML124C, strain tub3, hits give low values 0.993 | S. cerevisiae deletion strains, locus YMR058W, strain fet3, hits give low values 1.06 | S. cerevisiae deletion strains, locus YMR078C, strain ctf18, hits give low values 0.999 | S. cerevisiae deletion strains, locus YMR125W, strain sto1, hits give low values 1.02 | S. cerevisiae deletion strains, locus YMR129W, hits give low values 1.02 | S. cerevisiae deletion strains, locus YMR205C, strain PFK2, hits give low values 1.03 | S. cerevisiae deletion strains, locus YMR223W, strain ubp8, hits give low values 0.994 | S. cerevisiae deletion strains, locus YMR231W, strain pep5, hits give low values 1.03 | S. cerevisiae deletion strains, locus YMR263W, strain SAP30, hits give low values 1.01 | S. cerevisiae deletion strains, locus YMR307W, strain GAS1, hits give low values 1.03 | S. cerevisiae deletion strains, locus YNL067W, strain RPL9B, hits give low values 1 | S. cerevisiae deletion strains, locus YNL071W, strain lat1, hits give low values 1.02 | S. cerevisiae deletion strains, locus YNL128W, strain TEP1, hits give low values 1.02 | S. cerevisiae deletion strains, locus YNL153C, strain GIM3, hits give low values 0.994 | S. cerevisiae deletion strains, locus YNL183C, strain NPR1, hits give low values 0.945 | S. cerevisiae deletion strains, locus YNL209W, strain ssb2, hits give low values 1.02 | S. cerevisiae deletion strains, locus YNL224C, strain SQS1, hits give low values 0.99 | S. cerevisiae deletion strains, locus YNL233W, strain BNI4, hits give low values 1.01 | S. cerevisiae deletion strains, locus YNL248C, strain rpa49, hits give low values 1.03 | S. cerevisiae deletion strains, locus YNL250W, strain rad50, hits give low values 0.996 | S. cerevisiae deletion strains, locus YNL271C, strain bni1, hits give low values 0.999 | S. cerevisiae deletion strains, locus YNL298W, strain CLA4, hits give low values 0.997 | S. cerevisiae deletion strains, locus YNL307C, strain MCK1, hits give low values 1 | S. cerevisiae deletion strains, locus YNL322C, strain KRE1 (second series), hits give low values 1.03 | S. cerevisiae deletion strains, locus YNR049C, strain mso1, hits give low values 1.01 | S. cerevisiae deletion strains, locus YNR052C, strain pop2, hits give low values 1.01 | S. cerevisiae deletion strains, locus YOL006C, strain TOP1, hits give low values 0.967 | S. cerevisiae deletion strains, locus YOL012C, strain htz1 0.591 | S. cerevisiae deletion strains, locus YOL147C, strain pex11, hits give low values 1 | S. cerevisiae deletion strains, locus YOR001W, strain rrp6, hits give low values 1.01 | S. cerevisiae deletion strains, locus YOR061W, strain CKA2, hits give low values 1.01 | S. cerevisiae deletion strains, locus YOR069W, strain VPS5, hits give low values 1.01 | S. cerevisiae deletion strains, locus YOR070C, strain gyp1, hits give low values 1.02 | S. cerevisiae deletion strains, locus YOR080W, strain dia2, hits give low values 1.03 | S. cerevisiae deletion strains, locus YOR083W, strain WHI5 (second series), hits give low values 0.997 | S. cerevisiae deletion strains, locus YOR083W, strain WHI5, hits give low values 0.993 | S. cerevisiae deletion strains, locus YOR106W, strain vam3, hits give low values 1.02 | S. cerevisiae deletion strains, locus YOR136W, strain idh2, hits give low values 0.991 | S. cerevisiae deletion strains, locus YOR144C, strain elg1, hits give low values 0.998 | S. cerevisiae deletion strains, locus YOR184W, strain ser1, hits give low values 0.993 | S. cerevisiae deletion strains, locus YOR231W, strain MKK1, hits give low values 0.967 | S. cerevisiae deletion strains, locus YOR265W, strain rbl2, hits give low values 1.02 | S. cerevisiae deletion strains, locus YOR270C, strain vph1, hits give low values 1.05 | S. cerevisiae deletion strains, locus YOR290C, strain snf2, hits give low values 1.02 | S. cerevisiae deletion strains, locus YOR316C, strain cot1, hits give low values 1.01 | S. cerevisiae deletion strains, locus YPL051W, strain arl3, hits give low values 1.03 | S. cerevisiae deletion strains, locus YPL078C, strain atp4, hits give low values 1.03 | S. cerevisiae deletion strains, locus YPL106C, strain sse1, hits give low values 0.984 | S. cerevisiae deletion strains, locus YPL240C, strain hsp82, hits give low values 1.01 | S. cerevisiae deletion strains, locus YPL241C, strain CIN2, hits give low values 1.01 | S. cerevisiae deletion strains, locus YPL256C, strain CLN2, hits give low values 0.954 | S. cerevisiae deletion strains, locus YPR119W, strain clb2, hits give low values 0.993 | S. cerevisiae deletion strains, locus YPR141C, strain kar3, hits give low values 0.99 | S. cerevisiae deletion strains, locus YPR163C, strain tif3, hits give low values 1 | S. cerevisiae deletion strains, locus YPR167C, strain met16, hits give low values 0.996 | S. cerevisiae deletion strains, strain wtn01, hits give low values 0.995 | S. cerevisiae strains, strain wild type, hits give low values 1
